The structures appear in SMILES notation. Activity calls are given as the source filed them. How the calls were made is not given here.

For this assay, the target named is Pantothenate synthetase (Mycobacterium tuberculosis (strain ATCC 25618 / H37Rv)) (UniProt P9WIL5). The assay can be described thus: Recombinant Mtb pantothenate synthetase (PanC) inhibitors, coupled enzyme, confirmatory (AID 375).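 Further: 0% = full reaction with vehicle and 100% = no enzyme background.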 As to conditions: coupled enzyme assay; at 10 µM, stronger effect = higher value.
Pantothenate synthetase (Mycobacterium tuberculosis (strain ATCC 25618 / H37Rv)), sequence (P9WIL5 whole entry, looked up): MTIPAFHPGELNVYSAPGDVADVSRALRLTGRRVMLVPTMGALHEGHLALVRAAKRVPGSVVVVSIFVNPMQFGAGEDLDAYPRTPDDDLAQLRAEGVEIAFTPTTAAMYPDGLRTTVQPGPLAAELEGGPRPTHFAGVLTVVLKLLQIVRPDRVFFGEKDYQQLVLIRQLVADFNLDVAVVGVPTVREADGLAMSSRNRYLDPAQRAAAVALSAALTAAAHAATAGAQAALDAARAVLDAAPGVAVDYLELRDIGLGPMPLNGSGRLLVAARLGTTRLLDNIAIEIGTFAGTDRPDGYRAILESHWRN
With `COc1cccc(C2CC(c3ccccc3)n3ncnc3N2)c1` (stereo not given), the inhibition is 8% (inactive).

Turning to `Cc1nc2ncnn2c(N2CCC(C(=O)NCC3CCCO3)CC2)c1Cc1ccccc1` (stereo not given), the inhibition was 0% (inactive).

`Cc1nc2sc(C(c3cccc(F)c3)N3CCCCC3)c(O)n2n1` (stereo not given): the inhibition is 0% (inactive).

`COc1ccc(CNc2nc(SCC(=O)NCc3ccco3)nc3ccccc23)cc1`: the inhibition was 10% (inactive).

For the compound `COc1ccccc1N1CCN(C(=O)C(Cc2ccccc2)NC(=O)C2CCCCC2)CC1` (stereo not given), the inhibition is 5% (inactive).

For the compound `CC(C)(C)n1ncc2c(=O)n(CC(=O)NCc3ccco3)cnc21`, the inhibition is 11% (inactive).

For the compound `Cn1c(=O)cc(OCCCC(=O)N2CCCCC2)c2ccccc21`, the inhibition is 0% (inactive).

Regarding `Cc1cc(NS(=O)(=O)c2ccc(NC(=O)C(C)N3C(=O)c4ccccc4C3=O)cc2)nc(C)n1` (stereo not given), the inhibition was 1% (inactive).

In the case of `Cc1cc(Nc2ccccc2N2CCOCC2)n2ncnc2n1`, the inhibition is 0% (inactive).

For the compound `COC(=O)c1cc(-c2c(C)oc3cc(O)ccc3c2=O)c(C)o1`, the inhibition was 3% (inactive).

Turning to `CN1CCC(=C2c3ccccc3C=Cc3ccccc32)CC1`, the inhibition is 0% (inactive).

`Cc1ccc(S(=O)(=O)N2CCN(C(=O)c3cc(=O)[nH]c4ccccc34)CC2)c(C)c1`: the inhibition was 3% (inactive).

Regarding `COc1ccc(-c2ccc(-c3nnn(CC(C)=O)n3)cc2)cc1`, the inhibition was 2% (inactive).

For `C=CCn1c(SCC(=O)NCC2CCCO2)nnc1C1CCCCC1` (stereo not given), the inhibition is 8% (inactive).

In the case of `CCOC(=O)c1c(C)[nH]c(C)c1C(=O)COC(=O)CNC(=O)c1ccc(OCC)cc1`, the inhibition is 0% (inactive).

As to `O=C(Cn1cc2c(n1)CCCC2)NCCc1ccccc1`, the inhibition is 0% (inactive).

Consider `CC(O)c1cc2c(cc1NC(=O)c1cnn3c1NC(c1ccco1)CC3C(F)(F)F)OCO2` (stereo not given), for which the inhibition was 0% (inactive).

Take `COc1cc(OC)cc(C(=O)NCCN2CCOCC2)c1`: the inhibition is 0% (inactive).

In the case of `COCC(=O)N(C)c1nnc(-c2ccccn2)s1`, the inhibition was 2% (inactive).

`COc1cc(SC)ccc1C(=O)Nc1ccccc1C#N`: the inhibition was 0% (inactive).

Consider `COc1ccccc1CNC(=O)CCNC(=O)Cn1ccc2ccccc2c1=O`, for which the inhibition was 6% (inactive).

As for `CC(=O)O[C@H]1C(=O)[C@]2(C)[C@H]([C@H](OC(=O)c3ccccc3)[C@]3(O)C[C@H](OC(=O)[C@H](O)[C@@H](NC(=O)c4ccccc4)c4ccccc4)C(C)=C1C3(C)C)[C@]1(OC(C)=O)CO[C@@H]1C[C@@H]2O`, the inhibition is 9% (inactive).

Consider `Cc1ccc(C(=O)/C=C/Nc2cccc(O)c2)cc1`, for which the inhibition was 8% (inactive).

For the compound `CCCn1c(=O)c2ccccc2n2c(SCc3cc(=O)n4ccsc4n3)nnc12`, the inhibition was 0% (inactive).

With `O=C(CN1CCN(c2ncc(C(F)(F)F)cc2Cl)CC1)Nc1ccc2c(c1)OCO2`, the inhibition was 0% (inactive).

For the compound `CN(C)CCCNC(=O)c1ccc(CN(c2ccccc2)S(C)(=O)=O)cc1`, the inhibition was 0% (inactive).

With `CCOC(=O)c1ccc(Oc2nc(NC)nc(OC)n2)cc1`, the inhibition was 0% (inactive).

As for `O=S(=O)(Nc1cccnc1)c1cc(Cl)ccc1Cl`, the inhibition is 0% (inactive).

`COc1ccc(-c2nc(CS(=O)CC(=O)N3CCCC3)c(C)o2)cc1` (stereo not given): the inhibition is 0% (inactive).

For the compound `CCOc1ccccc1C(=O)NCCCn1ccnc1`, the inhibition was 14% (inactive).

With `O=C1NC2=C(C(=O)CCC2)C(c2ccc3ncccc3c2)N1` (stereo not given), the inhibition was 0% (inactive).

Regarding `COc1ccccc1CC(=O)NCc1ccc2c(c1)OCO2`, the inhibition is 0% (inactive).

Regarding `CC(=O)Oc1ccc(CCC(C)OC(C)=O)cc1` (stereo not given), the inhibition is 8% (inactive).

On to `CC(C)c1ccc(C(O)c2cnc(C(C)C)n2C)cc1` (stereo not given), for which the inhibition is 1% (inactive).

As for `CSc1ccc(-c2nc(CSCC(=O)N3CCOCC3)c(C)o2)cc1`, the inhibition is 0% (inactive).

`Cc1ccccc1NC(=O)c1c(F)c(F)c(F)c(F)c1F`: the inhibition was 0% (inactive).

For the compound `Cc1ccc(Nc2cc(-n3nc(C)cc3C)ncn2)cc1`, the inhibition was 0% (inactive).

In the case of `CN(C)/C=c1\sc2c(C#N)cc(C(=O)c3ccc(Br)cc3)n2c1=O`, the inhibition was 5% (inactive).

Consider `C=CCn1c(SCC(=O)O)nnc1-c1cccc(Cl)c1`, for which the inhibition was 0% (inactive).

Turning to `O=C(C1CCCCC1)N1CC(=O)N2CCc3ccccc3C2C1` (stereo not given), the inhibition was 3% (inactive).
